Laboratory results published in the supplement of paper PMC11732987, “Enantioselective OTUD7B fragment discovery through chemoproteomics screening and high-throughput optimisation” (Communications Chemistry, 2025).

How the values were obtained:
Experiment in all cases: log2 ratio of Biotin-Ahx-Ub-VS probe labelling (fragment/DMSO); higher = less target engagement (more negative = stronger competition), active = hit call of the paper (q ≤ 0.05, log2 ratio ≤ -1)
Conditions in all cases: compound concentration: 200 uM; treatment time: 3 h
[1] = molecular target: USP34 (UniProt Q70CQ2)
Summary of the method: (§1)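 The table lists average log2 ratios of fragment over vehicle, from an unpaired t-test on global-median-normalised Spectronaut label-free quantities. Proteins with ≥2 unique peptides were used. Samples were HEK293T lysate (495 µg) treated in triplicate with fragment at 200 µM or vehicle for 3 h, then with Biotin-Ahx-Ub-VS (0.5 µM final) for 1 h, with labelled DUBs NeutrAvidin-enriched and run by diaPASEF LC-MS/MS.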

[2] = molecular target: T1, USP36 (UniProt Q9P275)
T1 sequence (whole entry): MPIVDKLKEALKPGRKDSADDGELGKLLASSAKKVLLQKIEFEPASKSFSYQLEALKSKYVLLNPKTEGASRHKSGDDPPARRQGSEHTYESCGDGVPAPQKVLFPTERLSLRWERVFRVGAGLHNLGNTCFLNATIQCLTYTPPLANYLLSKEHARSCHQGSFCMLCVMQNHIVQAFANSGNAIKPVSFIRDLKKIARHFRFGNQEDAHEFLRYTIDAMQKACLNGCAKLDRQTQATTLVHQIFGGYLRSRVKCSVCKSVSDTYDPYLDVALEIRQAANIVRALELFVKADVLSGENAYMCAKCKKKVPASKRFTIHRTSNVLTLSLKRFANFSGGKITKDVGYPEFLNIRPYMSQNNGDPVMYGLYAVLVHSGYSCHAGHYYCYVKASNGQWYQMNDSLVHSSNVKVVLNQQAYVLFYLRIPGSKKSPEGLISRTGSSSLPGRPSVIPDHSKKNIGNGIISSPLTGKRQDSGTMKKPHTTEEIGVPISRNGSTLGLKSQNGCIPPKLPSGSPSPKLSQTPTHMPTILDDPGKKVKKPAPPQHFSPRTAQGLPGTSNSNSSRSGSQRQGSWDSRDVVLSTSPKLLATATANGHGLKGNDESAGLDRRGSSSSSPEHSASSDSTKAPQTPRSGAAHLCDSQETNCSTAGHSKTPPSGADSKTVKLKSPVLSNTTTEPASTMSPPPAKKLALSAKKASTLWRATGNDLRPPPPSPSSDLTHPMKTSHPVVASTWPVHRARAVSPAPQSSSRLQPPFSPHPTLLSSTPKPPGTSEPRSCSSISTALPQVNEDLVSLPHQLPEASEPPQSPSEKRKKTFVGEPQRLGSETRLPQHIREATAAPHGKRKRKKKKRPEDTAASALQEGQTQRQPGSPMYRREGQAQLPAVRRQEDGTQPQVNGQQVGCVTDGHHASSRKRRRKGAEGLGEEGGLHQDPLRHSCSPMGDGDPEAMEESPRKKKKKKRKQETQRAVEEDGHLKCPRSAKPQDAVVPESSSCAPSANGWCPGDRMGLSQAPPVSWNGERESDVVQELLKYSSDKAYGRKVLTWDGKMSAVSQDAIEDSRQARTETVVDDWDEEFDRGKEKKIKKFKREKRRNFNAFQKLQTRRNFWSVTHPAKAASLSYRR
Summary of the method: as §1

[3] = molecular target: T2, USP38 (UniProt Q8NB14)
T2 sequence (whole entry): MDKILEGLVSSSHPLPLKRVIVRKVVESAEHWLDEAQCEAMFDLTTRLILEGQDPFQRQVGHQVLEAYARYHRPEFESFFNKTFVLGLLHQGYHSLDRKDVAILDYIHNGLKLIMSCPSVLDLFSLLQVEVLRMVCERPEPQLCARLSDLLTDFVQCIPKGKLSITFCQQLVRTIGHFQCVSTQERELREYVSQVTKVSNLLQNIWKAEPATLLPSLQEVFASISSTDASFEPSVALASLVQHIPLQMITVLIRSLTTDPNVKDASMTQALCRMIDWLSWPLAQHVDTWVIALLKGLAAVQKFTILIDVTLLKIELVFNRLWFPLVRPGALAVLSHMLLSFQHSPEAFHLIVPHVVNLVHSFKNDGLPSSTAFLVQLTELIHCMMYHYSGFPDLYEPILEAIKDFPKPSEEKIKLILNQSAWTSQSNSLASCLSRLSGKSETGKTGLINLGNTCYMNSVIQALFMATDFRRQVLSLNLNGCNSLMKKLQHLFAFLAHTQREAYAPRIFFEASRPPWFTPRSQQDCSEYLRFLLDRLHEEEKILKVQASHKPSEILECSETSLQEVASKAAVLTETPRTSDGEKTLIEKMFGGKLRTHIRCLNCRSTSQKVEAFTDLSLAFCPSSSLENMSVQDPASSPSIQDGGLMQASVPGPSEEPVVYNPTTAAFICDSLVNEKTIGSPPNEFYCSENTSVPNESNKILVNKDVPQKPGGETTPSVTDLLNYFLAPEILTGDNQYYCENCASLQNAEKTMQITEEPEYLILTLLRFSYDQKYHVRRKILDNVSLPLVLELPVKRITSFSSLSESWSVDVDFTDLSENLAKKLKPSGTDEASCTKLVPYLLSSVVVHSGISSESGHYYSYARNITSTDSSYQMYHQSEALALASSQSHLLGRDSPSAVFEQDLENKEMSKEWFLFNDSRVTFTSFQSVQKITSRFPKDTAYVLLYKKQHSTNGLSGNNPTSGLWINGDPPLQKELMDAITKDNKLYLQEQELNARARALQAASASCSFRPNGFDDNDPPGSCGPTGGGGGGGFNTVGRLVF
Summary of the method: as §1

[4] = molecular target: T3, USP39 (UniProt Q53GS9)
T3 sequence (whole entry): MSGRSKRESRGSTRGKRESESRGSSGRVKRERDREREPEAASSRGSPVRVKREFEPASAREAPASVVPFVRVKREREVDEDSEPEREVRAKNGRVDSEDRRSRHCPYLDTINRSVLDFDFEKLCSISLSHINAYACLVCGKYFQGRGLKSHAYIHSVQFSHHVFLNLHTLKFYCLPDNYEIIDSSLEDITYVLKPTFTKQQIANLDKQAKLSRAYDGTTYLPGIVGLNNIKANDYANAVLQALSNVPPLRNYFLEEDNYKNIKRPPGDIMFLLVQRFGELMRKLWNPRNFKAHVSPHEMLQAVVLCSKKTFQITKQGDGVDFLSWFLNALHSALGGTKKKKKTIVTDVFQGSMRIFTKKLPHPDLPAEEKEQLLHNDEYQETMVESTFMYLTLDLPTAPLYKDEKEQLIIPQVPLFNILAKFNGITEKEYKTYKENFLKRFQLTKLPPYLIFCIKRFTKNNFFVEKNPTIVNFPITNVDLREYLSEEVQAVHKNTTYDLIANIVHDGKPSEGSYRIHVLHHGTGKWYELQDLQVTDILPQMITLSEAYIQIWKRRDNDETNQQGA
Summary of the method: as §1

[5] = molecular target: T4, USP4 (UniProt Q13107)
T4 sequence (whole entry): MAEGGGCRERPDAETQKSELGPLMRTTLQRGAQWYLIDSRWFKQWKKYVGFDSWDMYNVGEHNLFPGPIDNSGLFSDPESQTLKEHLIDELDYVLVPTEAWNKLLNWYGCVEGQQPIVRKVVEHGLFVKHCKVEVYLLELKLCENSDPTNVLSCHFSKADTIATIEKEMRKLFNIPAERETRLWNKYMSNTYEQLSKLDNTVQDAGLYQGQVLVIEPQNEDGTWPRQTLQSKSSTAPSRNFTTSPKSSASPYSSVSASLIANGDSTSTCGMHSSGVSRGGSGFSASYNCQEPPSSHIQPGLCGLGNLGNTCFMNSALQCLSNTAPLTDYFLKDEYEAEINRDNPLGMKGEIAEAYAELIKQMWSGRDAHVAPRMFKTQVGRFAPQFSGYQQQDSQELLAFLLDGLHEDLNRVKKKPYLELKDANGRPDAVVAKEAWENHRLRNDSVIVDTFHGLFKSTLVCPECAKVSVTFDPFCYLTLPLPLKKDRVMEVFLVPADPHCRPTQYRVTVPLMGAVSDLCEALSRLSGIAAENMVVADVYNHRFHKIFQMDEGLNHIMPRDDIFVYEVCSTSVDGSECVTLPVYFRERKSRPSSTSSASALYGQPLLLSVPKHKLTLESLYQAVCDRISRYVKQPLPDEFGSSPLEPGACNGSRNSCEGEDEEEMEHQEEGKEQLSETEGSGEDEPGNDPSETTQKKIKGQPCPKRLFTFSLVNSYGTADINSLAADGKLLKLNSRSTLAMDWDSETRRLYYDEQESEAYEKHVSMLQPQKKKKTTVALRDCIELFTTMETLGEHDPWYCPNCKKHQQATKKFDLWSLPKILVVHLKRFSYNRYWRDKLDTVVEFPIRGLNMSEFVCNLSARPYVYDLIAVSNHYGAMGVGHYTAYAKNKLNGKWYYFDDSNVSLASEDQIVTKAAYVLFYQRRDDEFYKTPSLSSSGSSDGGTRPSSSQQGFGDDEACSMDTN
Summary of the method: as §1

Measured: log2 ratio of Biotin-Ahx-Ub-VS probe labelling

Chain of USP34 (Q70CQ2 whole entry, the tested form may be a part): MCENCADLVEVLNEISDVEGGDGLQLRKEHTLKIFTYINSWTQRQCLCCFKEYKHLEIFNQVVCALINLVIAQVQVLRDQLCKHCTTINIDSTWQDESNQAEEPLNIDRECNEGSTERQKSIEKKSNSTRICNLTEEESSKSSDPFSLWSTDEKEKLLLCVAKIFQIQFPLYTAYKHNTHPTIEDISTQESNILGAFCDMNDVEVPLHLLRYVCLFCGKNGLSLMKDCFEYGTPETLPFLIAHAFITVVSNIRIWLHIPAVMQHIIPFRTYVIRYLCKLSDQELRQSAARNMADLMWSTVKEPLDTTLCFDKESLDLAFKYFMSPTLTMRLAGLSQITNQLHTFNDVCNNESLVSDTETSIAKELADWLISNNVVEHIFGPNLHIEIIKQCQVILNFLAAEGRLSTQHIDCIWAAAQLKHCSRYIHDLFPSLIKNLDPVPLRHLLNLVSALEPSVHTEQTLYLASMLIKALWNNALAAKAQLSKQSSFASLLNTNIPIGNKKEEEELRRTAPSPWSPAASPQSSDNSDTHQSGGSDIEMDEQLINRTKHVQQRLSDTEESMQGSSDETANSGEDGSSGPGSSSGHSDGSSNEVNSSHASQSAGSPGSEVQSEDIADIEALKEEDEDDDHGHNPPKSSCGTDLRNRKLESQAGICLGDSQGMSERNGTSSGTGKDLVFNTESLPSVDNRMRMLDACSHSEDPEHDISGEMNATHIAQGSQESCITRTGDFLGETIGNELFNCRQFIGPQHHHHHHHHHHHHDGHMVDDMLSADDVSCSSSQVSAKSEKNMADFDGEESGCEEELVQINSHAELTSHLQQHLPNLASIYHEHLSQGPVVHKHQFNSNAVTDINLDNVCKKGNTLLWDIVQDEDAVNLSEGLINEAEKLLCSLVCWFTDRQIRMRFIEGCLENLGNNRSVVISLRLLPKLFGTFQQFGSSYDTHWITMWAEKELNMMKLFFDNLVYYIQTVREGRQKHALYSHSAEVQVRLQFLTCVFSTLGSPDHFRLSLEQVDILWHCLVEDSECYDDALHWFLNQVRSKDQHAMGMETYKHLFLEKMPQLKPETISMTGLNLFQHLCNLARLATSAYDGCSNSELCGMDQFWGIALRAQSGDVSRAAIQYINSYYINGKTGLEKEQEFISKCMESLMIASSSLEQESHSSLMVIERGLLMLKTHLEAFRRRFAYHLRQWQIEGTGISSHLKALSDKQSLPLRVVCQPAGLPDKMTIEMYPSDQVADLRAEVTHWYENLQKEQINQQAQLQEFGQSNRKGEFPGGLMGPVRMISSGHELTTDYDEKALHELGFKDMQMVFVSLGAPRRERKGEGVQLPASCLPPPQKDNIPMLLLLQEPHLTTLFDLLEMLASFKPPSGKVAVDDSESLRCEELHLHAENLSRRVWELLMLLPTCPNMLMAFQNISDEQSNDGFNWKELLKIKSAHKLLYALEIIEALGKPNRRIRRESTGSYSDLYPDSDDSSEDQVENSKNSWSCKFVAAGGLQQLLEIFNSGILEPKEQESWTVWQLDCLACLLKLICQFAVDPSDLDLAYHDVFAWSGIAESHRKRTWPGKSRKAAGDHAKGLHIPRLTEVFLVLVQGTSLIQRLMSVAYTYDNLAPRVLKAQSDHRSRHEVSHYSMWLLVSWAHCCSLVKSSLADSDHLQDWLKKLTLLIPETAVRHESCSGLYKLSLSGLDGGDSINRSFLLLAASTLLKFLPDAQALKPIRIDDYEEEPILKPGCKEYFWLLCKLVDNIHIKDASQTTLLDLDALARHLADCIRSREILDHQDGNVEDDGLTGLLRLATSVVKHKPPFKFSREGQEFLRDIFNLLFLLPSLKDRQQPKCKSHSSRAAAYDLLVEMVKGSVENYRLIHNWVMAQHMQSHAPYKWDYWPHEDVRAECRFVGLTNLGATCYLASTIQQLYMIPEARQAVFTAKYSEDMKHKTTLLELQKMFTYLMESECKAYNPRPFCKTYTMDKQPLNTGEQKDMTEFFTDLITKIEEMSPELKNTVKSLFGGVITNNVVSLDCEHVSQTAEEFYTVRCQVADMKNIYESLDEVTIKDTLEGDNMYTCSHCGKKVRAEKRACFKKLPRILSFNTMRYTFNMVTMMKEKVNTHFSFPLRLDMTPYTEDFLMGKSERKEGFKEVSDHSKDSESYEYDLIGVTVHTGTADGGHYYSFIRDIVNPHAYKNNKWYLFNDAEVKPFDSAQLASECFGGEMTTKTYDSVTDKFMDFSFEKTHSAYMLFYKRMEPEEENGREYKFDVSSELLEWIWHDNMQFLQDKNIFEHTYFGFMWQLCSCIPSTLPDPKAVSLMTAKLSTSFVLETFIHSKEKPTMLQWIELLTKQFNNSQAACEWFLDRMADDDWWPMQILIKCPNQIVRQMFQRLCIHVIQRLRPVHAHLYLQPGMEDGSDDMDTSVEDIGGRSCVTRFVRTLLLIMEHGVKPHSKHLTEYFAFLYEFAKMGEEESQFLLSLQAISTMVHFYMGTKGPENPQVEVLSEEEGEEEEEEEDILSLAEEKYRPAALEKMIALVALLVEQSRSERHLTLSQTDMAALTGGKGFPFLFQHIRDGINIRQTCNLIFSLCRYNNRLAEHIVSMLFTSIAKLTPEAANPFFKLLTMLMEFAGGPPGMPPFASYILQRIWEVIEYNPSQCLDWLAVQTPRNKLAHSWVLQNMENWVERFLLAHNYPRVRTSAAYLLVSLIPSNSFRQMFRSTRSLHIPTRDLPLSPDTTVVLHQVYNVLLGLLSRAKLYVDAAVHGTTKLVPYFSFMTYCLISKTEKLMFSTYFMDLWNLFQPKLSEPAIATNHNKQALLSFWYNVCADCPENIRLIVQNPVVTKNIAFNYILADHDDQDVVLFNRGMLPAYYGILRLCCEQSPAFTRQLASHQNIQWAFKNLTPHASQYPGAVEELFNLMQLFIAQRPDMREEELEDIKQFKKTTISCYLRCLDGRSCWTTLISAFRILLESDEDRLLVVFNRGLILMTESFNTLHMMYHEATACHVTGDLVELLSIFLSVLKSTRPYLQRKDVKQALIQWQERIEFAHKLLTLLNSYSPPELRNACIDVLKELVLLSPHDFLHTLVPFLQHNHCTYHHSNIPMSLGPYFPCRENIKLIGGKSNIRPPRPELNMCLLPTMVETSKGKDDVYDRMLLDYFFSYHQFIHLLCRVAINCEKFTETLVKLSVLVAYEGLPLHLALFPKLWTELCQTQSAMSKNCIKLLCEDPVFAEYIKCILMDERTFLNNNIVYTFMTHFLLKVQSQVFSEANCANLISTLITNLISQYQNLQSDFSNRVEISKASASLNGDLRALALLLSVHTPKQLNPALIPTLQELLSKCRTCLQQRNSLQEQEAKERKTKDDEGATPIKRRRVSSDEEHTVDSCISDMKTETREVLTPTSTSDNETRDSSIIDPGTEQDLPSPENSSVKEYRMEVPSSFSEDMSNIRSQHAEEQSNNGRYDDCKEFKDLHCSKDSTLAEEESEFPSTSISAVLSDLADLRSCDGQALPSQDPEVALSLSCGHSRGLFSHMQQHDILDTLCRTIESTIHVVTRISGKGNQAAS

O=C(CCl)N1CCCC2CCCCC21 (stereo not given)
inactive: [1] -0.14 | [2] -0.176 | [3] -0.0442 | [4] -0.107 | [5] -0.14
